ChEMBL document CHEMBL3988442, “University of Dundee, Small-Polar-MMV Screening Library” (2021)
About 440 (0.52%) of roughly 85,000 compounds showed an effect of 50% or more. The sample as a whole holds a higher share of strong results than the screen did.

Assay: In vitro enzyme assay to detect hydrolysis of chlorophenol red-beta-D-[…] directly proportional to the number of Toxoplasma stably expressing beta-galactosidase
Format: functional, organism-based, Toxoplasma gondii
Set-up: scale not given: in the data most compounds retested in dose-response had high values

| SMILES | Percent Effect (50 µM) | Percent Effect (10 µM) |
| --- | --- | --- |
| O=C(COc1ccc2c(c1)CCCC2=O)NCc1ccco1 |  | -0.7551% |
| Cn1cc(N)c(C(F)(F)F)n1 | -8.221% |  |
| NC(=O)c1ccc(NC(=O)CCN2CC(O)C2)cc1 | -17.28% |  |
| Cc1ccc(F)c(S(=O)(=O)N2C[C@H](C3CC3)[C@@H](N)C2)c1 | 7.08% |  |
| O=C(c1ccc(O)nc1)N1CCCCCCC1 | -10.69% |  |
| CCc1noc(CC)c1CNC(=O)Nc1ncnn1C | 67.97% |  |
| CCN(CC)c1nc(Nc2cccc(C(=O)O)c2)nc2ccccc12 |  | -21.05% |
| c1ccc(-c2ncn(CCCN3CCOCC3)c2-c2ccncc2)cc1 |  | 36.16% |
| O=C(Nc1cccnc1)NC1CCN(c2ccccc2OC(F)F)C1 (stereo unspecified) |  | -3.215% |
| CC(=O)Nc1nc2c(s1)CCCC2 | -6.719% |  |
| O=C(c1ccc(-c2ccc(O)nc2)s1)N1CCCCC1 |  | 53% |
| CC(Cc1ccco1)NS(=O)(=O)N1CCCCCC1 (stereo unspecified) |  | -1.07% |
| COc1cccc(CC(=O)N2CCNC(=O)C2)c1 | 4.575% |  |
| OCCNCCNCc1ccc(-c2ccccc2Cl)o1 | 33.01% |  |
| Cc1ccc(CC(=O)Nc2cc(C(C)C)n[nH]2)cn1 |  | 86.76% |
| O[C@@H]1CN(c2nc3ccccc3o2)CC[C@H]1c1ccc2c(c1)OCO2 |  | 30.32% |
| Cc1nc(N2CCN(c3ccccc3)CC2)c2c(n1)c(C)nn2C |  | 52.19% |
| C[C@@H]1CN(C(=O)c2ccccc2C#N)C[C@]1(C)O | 10.95% |  |
| CC(C)COCCC(=O)Nc1c(-c2ccc(F)cc2)ncn1C |  | 2.891% |
| O=C(Nc1ccc2c(c1)OCO2)N1CCOCC1 | -3.838% |  |
| O=C(Nc1cccc(F)c1)C1CCCN1 (stereo unspecified) | 7.876% |  |

| SMILES | Percent Effect (50 µM) | Percent Effect (10 µM) |
| --- | --- | --- |
| CC(NC(=O)NCCCN1CCCC1=O)c1nncn1C (stereo unspecified) |  | 85.8% |
| CCS(=O)(=O)Nc1ccccc1F | 6.561% |  |
| O=C(O)C(F)(F)F.O=C1COC2(CCN(Cc3nccs3)CC2)CN1c1ccccc1 |  | -19.73% |
| Cc1cc(C)n(CC2CCCN2CCCS(C)(=O)=O)n1 (stereo unspecified) |  | 55.61% |
| Cc1ccc(CNC(=O)C2(C)CCCCC(=O)N2)o1 (stereo unspecified) | 14.66% |  |
| CNc1cccnc1N(C)C | 57.74% |  |
| CNC(C)(C)c1ccc2c(c1)OCO2 | -13.39% |  |
| Cc1ocnc1CNC(=O)c1ccc(Br)cn1 | 1.589% |  |
| N[C@@H]1CCCc2c(F)cc(F)cc21 | 13.09% |  |
| CC(CO)(CO)NC(=O)Nc1cc(Br)ccc1F | 12.92% |  |
| CCC(N)c1ccccc1OCC(=O)N(C)C (stereo unspecified) | -2.206% |  |
| CC(C)c1nc2c(n1C)CCN(Cc1cccc(C(N)=O)c1)C2 |  | -1.993% |
| Cc1[nH]/c(=N\C(=O)c2csc(NCC(C)C)n2)sc1C |  | 92.95% |
| CCN(Cc1ccncc1)c1cc(C2CCCNC2)nc(C)n1 (stereo unspecified) |  | 14.41% |
| NCC(c1ccccc1)N1CCc2sccc2C1 (stereo unspecified) |  | -0.2514% |
| O=C(NCC1CCCO1)c1nc2c(s1)CCCN2Cc1ccccc1 (stereo unspecified) |  | -17.89% |
| Cc1nscc1C(=O)OCCC(=O)NC(C)C | -12.79% |  |
| CC(C)C(N)C1(CO)CCC1 (stereo unspecified) | -14.82% |  |
| O=C(CSc1nnc(-c2ccccc2F)o1)NC1CC1 | -13.11% |  |
| CSCc1ccc(C(=O)N(C)Cc2cnccn2)o1 | 98.35% |  |
| O=C(Nc1nc2c(s1)CN(C(=O)NCc1cccs1)CC2)C1CC1 |  | 2.193% |

| SMILES | Percent Effect (50 µM) | Percent Effect (10 µM) |
| --- | --- | --- |
| Cc1ccc(F)cc1C(=O)N[C@@H]1CCNC[C@H]1O | 19.16% |  |
| COCCN(CCOC)CC(=O)N(C)C | 56.58% |  |
| COc1cc(CN)ccc1OCC(N)=O | 19.26% |  |
| CC(C)COCCN1CCN(Cc2ccon2)CC1 | 0.7264% |  |
| COc1ccnc(N2CCC(F)(CO)C2)n1 (stereo unspecified) | 3.064% |  |
| O=C(CCN1C(=O)CCC1=O)Nc1ccc(F)cc1 | 6.107% |  |
| COc1cccc(-c2noc(C3CCN(Cc4ccccc4F)C3)n2)c1.Cl (stereo unspecified) |  | 11.37% |
| CCCC(=O)NCCCNC(=O)c1ccc(C)nc1 | -3.506% |  |
| Cc1cs/c(=N/C(=O)c2csc(NCC(C)C)n2)[nH]1 |  | 19.16% |
| Cc1cc(-c2nc(-c3cccc(CN4CCOCC4)c3)no2)no1 |  | 8.772% |
| Cl.NC1CCc2nc(-c3ccncc3)nc(Nc3cccc(F)c3)c2C1 (stereo unspecified) |  | 92.97% |
| CCC(=O)NC1CCCc2nc(N(C)C)ncc21 (stereo unspecified) | 69.08% |  |
| COc1ccc2[nH]cc(-c3ccnc(N4CCC(C)CC4)n3)c2c1 |  | 11.49% |
| CCCc1nc(NCC(=O)N2CCOCC2)c2c(n1)c(C)nn2CC |  | 3.704% |
| Nc1nc(O)cc(N2CCC(c3cc(Cc4ccccc4)n[nH]3)CC2)n1 |  | 2.428% |
| NC1CCN(CC2CC2)CC1 | 2.288% |  |
| O=C(c1ccco1)N1CCC(N2CCCC2)CC1 | -19.12% |  |
| CCC(=O)NC(C)(C#N)C(C)C (stereo unspecified) | 2.056% |  |
| N#CCC(=O)Nc1ccc(N2CCOCC2)cc1 | -1.188% |  |
